Test results published in PubChem BioAssay AID489018 (Southern Research Specialized Biocontainment Screening …, 2010).
In all, about 2,300 compounds went through this assay and about 350 (15%) were called active. A selection follows. Entries with a potency or affinity are not part of this list. Unmarked numbers belong to inactive results. How the calls were made is not given here.

Assay: HepG2 cell cytotoxicity, dose response, cytotoxicity control for non-replicating M. tuberculosis project (AID 489018);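 further: HepG2 human liver cells; 100% = vehicle-treated cells and 0% = background signal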
Settings: series mostly up to 20 µM; viability: at the top concentration

Structure (SMILES)	viability
Cn1cccc1/C=N\NC(=O)C1COc2ccccc2O1 (centres undefined)	89.8%
O=C(C/C=N\OCc1ccc([N+](=O)[O-])cc1)Nc1ccc(Cl)cc1	91.9%
O=C(NCC(c1cccs1)N1CCOCC1)c1cc([N+](=O)[O-])cc([N+](=O)[O-])c1 (centres undefined)	97.6%
OC(CNCCc1ccc(C(F)(F)F)cc1)COc1cccc2ccccc12 (centres undefined)	97.7% [at 5 µM]
OC(CNCCc1ccc(C(F)(F)F)cc1)COc1ccc2ccccc2c1 (centres undefined)	96.9% [at 5 µM]
Cn1ccsc1=NC(=O)c1ccccc1F	103%
CCc1ccc(C(=O)COC(=O)c2ccc(Cl)nc2)cc1	98.2%
Cc1cccc(NC(=O)COc2ccc(Br)cc2)n1	107%
Cc1nc([N+](=O)[O-])c(Br)n1CC(=O)c1ccccc1	96.7%
c1ccc(-c2nc3ccccn3c2NC2CCCC2)nc1	89.2% [at 5 µM]
O=C(N/N=C/C=C/c1ccccc1)c1ccncc1	106%
O=C(Nc1ccccn1)c1ccc(C(=O)c2ccccc2)cc1	93.6%
CC(C)(C)NCc1cc(Br)ccc1OCc1cccs1	70.4%
CC(C)CCCn1c(O)c(/C=C2/C=CC=N2)c(=O)[nH]c1=O	107%
CC1=C(C)/C(=N\OS(=O)(=O)c2ccccc2)C=CC1=O	95.9%
CN(CC(=O)Nc1ccc(C#N)cc1)Cc1ccc(Cl)c(Cl)c1	106%
Cc1ccccc1-c1cc2c(nn1)-c1ccccc1C2=O	99.2%
Nc1ccc2c(c1)oc1ccccc12	113%
COc1cc(OC)cc(-c2nc3ccccc3c(=O)o2)c1	94.9%
O=C(COC(=O)c1ccccc1)NC12CC3CC(CC(C3)C1)C2	100%
O=C(CC(=O)c1ccccc1O)c1cccc(F)c1	90.6%
O=C(O)c1ccc(NS(=O)(=O)/C=C/c2ccccc2)cc1O	101%
CCn1c(NC(=O)C2CCCCC2)nc2ccccc21	103% [at 5 µM]
Cc1cc(NC(=O)COc2ccccc2)ccc1Cl	89.3%
O=c1cc(C(F)(F)F)[nH]c2c(C(F)(F)F)cccc12	87.7%

Structure (SMILES)	viability
CCc1nonc1NC(=O)COc1ccc(Cl)c(C)c1	105%
CCOC(=O)Nc1cccc(OCC(=O)Nc2ccccc2OC)c1	114%
CCOC(=O)Nc1ccc2c(c1)N(C(=O)CCN1CCOCC1)c1ccccc1S2=O (centres undefined)	100%
O=C(Nc1nc2ccccc2[nH]1)c1cccc(Cl)c1	88.9%
O=C(Nc1nc2ccccc2[nH]1)c1ccc(F)cc1	82.1%
CN1CCC(O)(c2ccc(Cl)cc2)C(C(=O)c2ccc(Cl)cc2)C1 (centres undefined)	98.3%
CC(C)c1ccc(OCC(=O)NCc2ccccc2)cc1	96.2%
O=C(COc1ccc(Cl)cc1)Nc1ccccc1Cl	105% [at 5 µM]
Cc1ccc(C)c(-c2nnc(NC(=O)C3=COCCO3)o2)c1	94.1%
O=C(NCCc1c[nH]c2ccccc12)c1cc2ccccc2oc1=O	96.5%
COc1ccccc1N1CCN(C(=O)c2ccc([N+](=O)[O-])s2)CC1	107% [at 5 µM]
Fc1ccc(-c2nn(-c3ccccc3)cc2CNCc2ccccc2)cc1	71.3%
Cc1ccc(-n2cc(CNCCn3nc(C)cc3C)c(-c3ccc(F)cc3)n2)cc1	76.2%
Cc1cc(Br)ccc1OCC(=O)NNC(=O)C(=O)Nc1ccccc1	109%
O=C(CCN1C(=O)/C(=C/c2ccccc2Cl)SC1=S)N1CCCC1	102% [at 5 µM]
COc1cccc(OCc2nnc(-c3cccs3)o2)c1	96.8%
Cc1ccc(Oc2c(C(N)=O)cc([N+](=O)[O-])cc2[N+](=O)[O-])cc1	95.9% [at 5 µM]
Cc1csc(=Nc2cccnc2)n1CC1CCCCC1	89.3%
CCOC(=O)c1csc(COc2ccc(OC)cc2)n1	103%
COc1ccc(O)c(C(=O)CC(=O)c2ccc(F)cc2)c1	97%
Cc1ccc(NC(=O)C2=C(c3ccccc3)S(=O)(=O)CCS2(=O)=O)cc1	104% [at 5 µM]
CCOC(=O)C1CCCN(Cc2ccc(OCc3ccccc3)cc2)C1 (centres undefined)	100%
CCOC(=O)C1CCN(Cc2ccc(-c3ccccc3)cc2)CC1	103%
Cc1ccc(C(=O)OCC(=O)N2CCCCCC2)c(O)c1	104%
CCCCC1CCC(C(=O)Nc2ccc(S(=O)(=O)Nc3nccs3)cc2)CC1 (centres undefined)	97.8%

Structure (SMILES)	viability
Cc1ccc(C(=O)N/N=C/c2cccc3ccccc23)cn1	98%
Cc1nn(C)cc1/C=N/NC(=O)c1sc2ccccc2c1Cl	83%
CC(C)c1nnc(NC(=O)c2cc3cc(Br)ccc3oc2=O)s1	93.2%
O=C(OCc1ccc([N+](=O)[O-])cc1)c1ccc2ccccc2n1	94.9%
CN(C)CC/C=C1\c2cc(Cl)ccc2Sc2cc(F)c(F)cc21	112% [at 5 µM]
C/C(=N\NC(=O)c1cc([N+](=O)[O-])cc([N+](=O)[O-])c1)c1ccco1	96%
O=C(CN1CCN(c2ccc([N+](=O)[O-])cc2)CC1)Nc1ccccn1	77.3%
COc1ccc(CN=C(C#N)C2=C(O)c3ccccc3C2=O)cc1	88.4%
CCOC(=O)COn1c(-c2cccc(Cl)c2)nc2ccc([N+](=O)[O-])cc21	89.2%
N/C(=N\OC(=O)c1cccc(Br)c1)c1ccc([N+](=O)[O-])cc1	97.3%
O=c1c2cc(Cl)ccc2nc(-c2ccc([N+](=O)[O-])cc2)n1O	78.1%
O=c1c2c([N+](=O)[O-])cc([N+](=O)[O-])cc2sn1-c1ccc(Br)cc1	105%
O=C(NCc1cccs1)c1cc(-c2ccc(O)cc2)on1	88.8%
CC(C)(C)NC(=O)COC(=O)c1snc(C(=O)NC2CCCCC2)c1N	74.4%
CCS(=O)(=O)c1c([N+](=O)[O-])ncn1C	92.7% [at 5 µM]
COc1ccc([N+](=O)[O-])c(S(=O)(=O)c2ccc(Cl)cc2)n1	70.5%
CCOC(=O)c1c(C)nc2cc(C)ccn12	94.2%
COC(=O)c1ccc(COC(=O)c2ccccn2)cc1	105%
CCOc1ccc(C(=O)N/N=C/c2cccc3cccnc23)cc1	97.7% [at 5 µM]
CCOc1ccc(C(=O)N/N=C(/C)C2C(=O)c3ccccc3C2=O)cc1	92.2%
CCc1ccc(/C=N/NC(=O)c2ccccn2)cc1	103% [at 5 µM]
O=C1NC(=O)N(Cc2ccc(F)cc2)C(=O)/C1=C\c1ccc([N+](=O)[O-])s1	102%
O=C(OCc1nnc(-c2ccccc2)o1)c1ccc(Br)o1	106%
Cc1ccccc1-n1c(C)cc(/C=N/NC(=O)c2ccncc2)c1C	92.9%
